Calls of active or inactive are those of the source. Calls follow the shape of the dose curve; as a rule, active = well fitted curve in the direction sought with a large enough effect in the repeat runs; inconclusive = weak or mixed curves; inactive = flat fitted curve, though single readings scatter.
% is scaled to controls: 0 for no effect and ±100 for the full control effect.

This assay can be described thus: qHTS assay to test for compound auto fluorescence at 590 nm (red) in HepG2 cell free culture (AID 720684). To be noted: cell-free medium autofluorescence, red 540/590 nm; series mostly up to 91.3 µM. The source says:
U.S. Tox21 Program National Center for Advancing Translational Sciences [NCATS] NIH Chemical Genomics Center [NCGC] U.S. Environmental Protection Agency [EPA] National Institutes of Environmental Health Sciences [NIEHS] National Toxicology Program [NTP] U.S. Food and Drug Administration [FDA] Tox21 Assay Overview: Compound auto fluorescence often interferes with screening of the compound library against various biological targets and signaling pathways. Some of these compounds may have fluorophoric properties. Such properties may interfere with the assay outputs resulting in false positives and/or negatives. To decrease such complications and ensure the compound activities are relevant in terms of biological response, the Tox21 10K compound library was screened for auto fluorescence. From the fluorophores used as reporter signals in our screening assays, the auto fluorescence equivalencies of compounds against three fluorophores have been evaluated: Triamterene, Fluorescein and Rose Bengal sodium for blue, green and red fluorescence, respectively. The fluorescence intensities were measured using Excitation/Emission wavelengths at 405/460nm, 485/535nm and 540/590nm for blue, green and red labels, respectively. This assay includes the red fluorescence data.
Tox21 Assay Protocol Summary: 5 uL of culture medium (MEM containing 10% FBS) per well was dispensed into black wall/clear bottom 1536-well plates using a Multidrop Combi Dispenser (ThermoFisher Scientific, Waltham, MA). After 23 nL compound or DMSO vehicle was transferred into assay plate by a pintool work station (Kalypsys, San Diego, CA), fluorescence intensities in the assay plates were measured by an Envision (PerkinElmer, Shelton, CT) plate reader using three labels for measuring blue, green and red fluorescence at […] 460, 535 and 590nm respectively.
In general terms: qHTS replaces the single test concentration by a dilution series.
For `c1ccc(CCCc2ccncc2)cc1`, the outcome was inactive.
On the same count and under the same terms, the entry for `O=C(O)CN1C(=O)c2cccc3cccc(c23)C1=O` is “inactive”; for `CC(C)CC(O)CC(C)C` it is “inactive”; for `Cc1cc(CCC(=O)OCCOCCOCCOC(=O)CCc2cc(C)c(O)c(C(C)(C)C)c2)cc(C(C)(C)C)c1O` it is “inactive”.
On the same count and under the same terms, next, `CC1CCCC(=O)C1=O` (stereo not given): “inactive”; `COc1cc(S(=O)(=O)Nc2ccccc2)c(OC)cc1N`: “inactive”; `COC(OC)OC`: “inactive”.
Take `CC(O)Cn1cnc2c1c(=O)n(C)c(=O)n2C` (stereo not given): the fluorescence, % of Rose Bengal is -0.131% [at 18.6 µM] (inactive).
Consider `CC(=O)OCCC(C)CC(C)(C)C` (stereo not given), for which the molecule was classed as inactive.
On to `CCOC(=O)c1c(N)sc2c1CCN(Cc1ccccc1)C2`, for which the molecule was classed as inactive.
In the case of `Cc1ccc(N(CCO)CCO)cc1`, the result was inactive.
For the molecule `c1ccc(CNc2ncnc3c2ncn3C2CCCCO2)cc1` (stereo not given), the molecule was called inactive.
The same measure, in the same setting: the entry for `O=S(=O)(Cl)c1c(Cl)cccc1Cl` is “inactive”; for `CCCCCCCCCCCC(=O)OCC(O)CO` (stereo not given) it is “inactive”.
Still for that read-out and setting: next, `CC(=O)OCC(C)C`: “inactive”.
Consider `CCCCCCCC/C=C\CCCCCCCC(=O)OCCO`, for which the result was inactive.
Turning to `CC(=O)C(=O)CC(C)C`, the call was inactive.
Still for that read-out and setting: the entry for `O=C(NC(Cc1cc(=O)[nH]c2ccccc12)C(=O)O)c1ccc(Cl)cc1` (stereo not given) is “inactive”; for `CC(C)(C)CCCCCCOC(=O)c1ccccc1C(=O)OCCCCCCC(C)(C)C` it is “inactive”.
On the same count and under the same terms, the entry for `CCCCCCCCCCCCCCCC(=O)OCC` is “inactive”.
On to `CN(C)CC/C=C1\c2ccccc2Sc2ccc(Cl)cc21`, for which the result was inactive.
Still for that read-out and setting: next, `C=C(C)c1ccccc1`: “inactive”.
Same read-out and setting: the entry for `O=C(c1ccccc1)c1ccc(O)cc1` is “inactive”; for `Cc1ccc2nc(N)[nH]c(=O)c2c1Sc1ccncc1` it is “inactive”.
In the case of `CCOC(=O)c1ccc(NC(=O)CN2CCCCC2)cc1`, the call was inactive.
On the same count and under the same terms, the entry for `C=C(C)C(=O)OCCC(F)(F)C(F)(F)C(F)(F)C(F)(F)C(F)(F)C(F)(F)F` is “inactive”.
For `CCCCCCCCCCCCCOC(=O)CCSCCC(=O)OCCCCCCCCCCCCC`, the fluorescence, % of Rose Bengal is -0.0106% [at 18.6 µM] (inactive).
The same measure, in the same setting: the figure for `CC1=CC[C@@H]2C[C@H]1C2(C)C` is 0.0249% [at 18.6 µM] (inactive).
`O=C(C(=O)c1ccco1)c1ccco1`: the call was inactive.
For `CC1=CC[C@@]23C[C@@H]1C(C)(C)[C@@H]2CC[C@H]3C`, the molecule was classed as inactive.
For `CC(C)N(C)C`, the result was inactive.
The same measure, in the same setting: next, `CC(C)(C)C1(CCc2ccc(Cl)cc2)CO1` (stereo not given): “inactive”.
In the case of `CCC(Cl)CC(Cl)C(Cl)C(Cl)C(Cl)C(C)Cl` (stereo not given), the fluorescence, % of Rose Bengal was 0.0345% [at 13.4 µM] (inactive).
In the case of `CC(=O)N[C@@H](Cc1ccc(O)cc1)C(=O)O`, the molecule was classed as inactive.
For `CC(C)C(O)C(C)(C)CO` (stereo not given), the result was inactive.
Still for that read-out and setting: the entry for `COc1ccc(C)cc1` is “inactive”.
The same measure, in the same setting: the entry for `Cc1cn([C@H]2C[C@H](F)[C@@H](CO)O2)c(=O)[nH]c1=O` is “inactive”.
On the same count and under the same terms, next, `C=CCOC(=O)COCCC(C)C`: “inactive”.
In the case of `CCSC(=O)N(CC)CC`, the call was inactive.
On the same count and under the same terms, the entry for `C/C(C=O)=C\c1ccccc1` is “inactive”.

For the origin of these results see PubChem BioAssay (Tox21).
